# Data taken from PubChem BioAssay AID1347383 (Zoeller Lab, School of Medicine, Boston University, 2020).
# The source made the active and inactive calls.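 The calls were made as follows: active = cell survival after UV exposure 2 SD above solvent-only control wells at 10 µM, confirmed on one or two repeats; inactive = the rest.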
# Assay: protection of CHO cells from pyrene-fatty acid UV killing, primary screen, phospholipid biosynthesis inhibitor project, ZR-82 cells, Analyticon library, screen 2 (AID 1347383);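 also: survival reflects blocked phospholipid synthesis cutting uptake of the phototoxic fatty acid; compound and fatty acid exposure 3 h then viability read next day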
# Settings: ZR-82 CHO cells, CellTiter Blue, at 10 µM, peroxisome-deficient CHO-K1 variant, with DGAT-1, DGAT-2 and ACAT inhibitors
row,SMILES,outcome
1,CC1Cc2cc(O)c(O)cc2C(c2ccc(O)cc2)C1C (stereo not drawn),inactive
2,O=C(O)c1ccc(OC2OC(CO)C(O)C(O)C2O)cc1 (stereo not drawn),inactive
3,COc1cc(O)cc2occ(-c3ccc(O)cc3O)c(=O)c12,inactive
